Data published in the supplement of paper PMC10646978.
± gives the standard deviation.

Assays:
Details in all cases: modulator concentration 10 µM
[1] = tested on: RAW-Dual (murine macrophage reporter line); assay: NF-kB reporter (SEAP) activity fold change vs agonist alone; higher = enhanced NF-kB activity
Method in brief: (§1)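 In 384-well plates holding 50 000 RAW-Dual murine macrophage reporter cells per well, compound at 10 μM final was pre-incubated for 1 hour at 37 °C, after which a PRR agonist was added overnight. Supernatant SEAP read with QUANTI-Blue at 620 nm absorbance reported NF-κB, and Lucia luciferase read with QUANTI-Luc luminescence reported IRF. Fold change values come from dividing each reporter signal by the mean of agonist-only control wells on the same plate, averaged over replicate plates with propagated errors.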

[2] = tested on: RAW-Dual (murine macrophage reporter line); assay: IRF reporter (Lucia luciferase) activity fold change vs agonist alone; higher = enhanced IRF activity
Method in brief: as §1

[3] = tested on: RAW-Dual (murine macrophage reporter line); assay: viability score (confluency relative to resting cells, overnight) (fraction); higher = more viable, active = viable (0.7 or more)
Method in brief: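 In 384-well plates, RAW-Dual macrophages received compound at a final 10 μM overnight. Two confluency masks were then made with IncuCyte software from IncuCyte images of all imaged wells. The viability score is defined as confluency relative to resting cells. Passing the cutoff required both masks to lie above 70% of resting cells.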

[4] = agonist: CpG ODN 1826 0.5 ug/mL

SMILES | NF-kB reporter [1, 4] | NF-kB reporter ([1]; agonist: LPS 0.1 ug/mL) | NF-kB reporter ([1]; agonist: MPLA […]) | IRF reporter ([2]; agonist: 3'3'-cGAMP 10 ug/mL) | IRF reporter ([2]; agonist: LPS 0.1 ug/mL) | IRF reporter ([2]; agonist: MPLA […]) | viability score [3]
Cn1ccnc1Sc1nc(Nc2cccc(Cl)c2)nc(N2CCOCC2)n1 | 0.519 ± 0.045 | 1.03 ± 0.12 | 1.21 ± 0.13 | 0.474 ± 0.019 | 1.24 ± 0.14 | 1.09 ± 0.23 | 1.01 (active)
COc1ccc(CCNc2cc(C)nc3cc(-c4ccc(OC)c(OC)c4)nn23)cc1OC | 1.18 ± 0.067 | 1.13 ± 0.086 | 1.27 ± 0.035 | 0.733 ± 0.026 | 0.978 ± 0.073 | 1.13 ± 0.11 | 1 (active)
O=C(NCCN1CCOCC1)c1ccc(Cl)cc1 | 1.37 ± 0.2 | 1.13 ± 0.3 | 0.953 ± 0.055 | 0.95 ± 0.048 | 1.26 ± 0.43 | 1.01 ± 0.078 | 0.992 (active)
CCOc1ccc(C=C2SC(=S)N(C)C2=O)cc1 | 0.96 ± 0.075 | 1.01 ± 0.072 | 0.905 ± 0.073 | 0.962 ± 0.049 | 1.39 ± 0.15 | 1.3 ± 0.23 | 1.01 (active)
CCc1cccc2c3c([nH]c12)C(CC)(CC(=O)O)OCC3 (configuration not stated) [Prestw-231] | 0.957 ± 0.25 | 0.995 ± 0.066 | 1.19 ± 0.15 | 0.926 ± 0.039 | 1.24 ± 0.15 | 1.32 ± 0.24 | 0.989 (active)
CC(C)C1=NN2C(=N)C(=Cc3ccc(-c4ccccc4[N+](=O)[O-])o3)C(=O)N=C2S1 | 0.927 ± 0.078 | 0.953 ± 0.065 | 0.944 ± 0.066 | 0.89 ± 0.043 | 1.48 ± 0.22 | 1.06 ± 0.22 | 1.01 (active)
O=C(c1ccc(S(=O)(=O)N2CCCC2)cc1)N1CC(Nc2ccncn2)C1 | 0.978 ± 0.1 | 0.986 ± 0.086 | 0.921 ± 0.057 | 0.969 ± 0.071 | 1.23 ± 0.13 | 1.06 ± 0.095 | 1 (active)
CN(C)CCC=C1c2ccccc2C=Cc2ccccc21.Cl | 0.43 ± 0.079 | 1.25 ± 0.15 | 1.13 ± 0.069 | 0.406 ± 0.019 | 1.61 ± 0.14 | 1.18 ± 0.13 | 0.918 (active)
COc1ccc(C2OCC3C(c4ccc(OC)c(OC)c4)OCC23)cc1OC (configuration not stated) | 1.18 ± 0.091 | 1.03 ± 0.094 | 1.08 ± 0.11 | 1.11 ± 0.088 | 1.07 ± 0.13 | 1.21 ± 0.23 | 1.01 (active)
CCN1C(=O)CC(NCCc2ccc(S(N)(=O)=O)cc2)C1=O (configuration not stated) | 0.979 ± 0.056 | 1.03 ± 0.074 | 0.905 ± 0.065 | 0.961 ± 0.035 | 1.46 ± 0.19 | 1.22 ± 0.16 | 0.997 (active)
CCC(=O)N(CCC(c1ccccc1OC)C1CCOC(C)(C)C1)Cc1ccc(OC)cc1 (configuration not stated) | 0.907 ± 0.072 | 0.986 ± 0.059 | 0.938 ± 0.056 | 1.04 ± 0.055 | 1.23 ± 0.29 | 1.04 ± 0.088 | 1.01 (active)
CCCCCCCCCCC[C@@H](C[C@@H]1OC(=O)[C@H]1CCCCCC)OC(=O)[C@H](CC(C)C)NC=O | 1.1 ± 0.083 | 0.92 ± 0.058 | 1.02 ± 0.044 | 1.04 ± 0.23 | 0.927 ± 0.048 | 0.923 ± 0.12 | 1 (active)
c1cc2c3c(cccc3c1)-c1nc3ccccc3nc1-2 | 0.993 ± 0.17 | 1.09 ± 0.13 | 1.02 ± 0.095 | 0.984 ± 0.026 | 1.32 ± 0.15 | 1.59 ± 0.3 | 1.01 (active)
Fc1ccc2ccccc2c1 | 0.958 ± 0.077 | 0.979 ± 0.16 | 1.01 ± 0.13 | 1.03 ± 0.033 | 1.12 ± 0.12 | 1.15 ± 0.18 | 1.01 (active)
CC(C)n1cnc(S(=O)(=O)N2CCC(S(=O)(=O)c3nccn3C)CC2)c1 | 0.36 ± 0.028 | 0.842 ± 0.067 | 0.663 ± 0.048 | 0.935 ± 0.026 | 1.34 ± 0.14 | 1.14 ± 0.084 | 0.878 (active)
COc1cc(CNC2CCCc3ccccc32)cc(OC)c1OC (configuration not stated) | 0.878 ± 0.074 | 1.02 ± 0.095 | 0.982 ± 0.04 | 0.865 ± 0.056 | 1.05 ± 0.087 | 0.972 ± 0.15 | 0.992 (active)
Cc1cc(C)n(-c2ccc(=O)n(CCNS(=O)(=O)c3ccccc3F)n2)n1 | 1.08 ± 0.09 | 1.08 ± 0.086 | 0.937 ± 0.049 | 1.01 ± 0.059 | 1.2 ± 0.081 | 1.13 ± 0.11 | 1 (active)
c1ccc2nc3c(cc(N4CCOCC4)c4ccccc43)nc2c1 | 0.92 ± 0.078 | 1.04 ± 0.062 | 0.969 ± 0.14 | 0.924 ± 0.023 | 1.34 ± 0.2 | 1.08 ± 0.2 | 1.01 (active)
Cc1ccc(C(CNC(=O)NC2CCCC2)OCCO)cc1 (configuration not stated) | 0.622 ± 0.072 | 1.08 ± 0.1 | 0.808 ± 0.047 | 0.944 ± 0.075 | 1.07 ± 0.1 | 1.1 ± 0.27 | 1.01 (active)
O=C(NCCCc1cnc2ncnn2c1)c1cccc2ccccc12 | 0.88 ± 0.039 | 0.857 ± 0.071 | 1.06 ± 0.059 | 1.02 ± 0.057 | 1.23 ± 0.14 | 1.45 ± 0.39 | 0.98 (active)
CCC(=O)N1CCCC1c1nc2ccccc2n1CCOc1ccc(Cl)cc1 (configuration not stated) | 0.717 ± 0.18 | 1.15 ± 0.063 | 1.2 ± 0.095 | 0.967 ± 0.097 | 0.992 ± 0.21 | 1.1 ± 0.1 | 0.996 (active)
CNC(=O)Cc1cn(Cc2ccccc2)c2ccccc12 | 0.809 ± 0.19 | 1.11 ± 0.12 | 1.11 ± 0.082 | 0.947 ± 0.038 | 0.977 ± 0.11 | 1.05 ± 0.12 | 0.999 (active)
CN1C(C(=O)Nc2ccccn2)=C(O)c2sc(Cl)cc2S1(=O)=O | 0.744 ± 0.047 | 0.896 ± 0.094 | 1.08 ± 0.11 | 0.955 ± 0.043 | 1.43 ± 0.22 | 1.72 ± 0.59 | 0.967 (active)
CCOC(=O)C1=C(C)NC(=O)N(C(C)=O)C1c1ccc(Br)cc1 (configuration not stated) | 0.554 ± 0.032 | 0.898 ± 0.1 | 0.868 ± 0.052 | 1.28 ± 0.044 | 1.66 ± 0.14 | 1.34 ± 0.2 | 0.621 (inactive)
Cc1cnc2c(c1NCCCO)c(=O)n(C)c(=O)n2C | 1.1 ± 0.1 | 1.01 ± 0.088 | 1.02 ± 0.027 | 0.881 ± 0.04 | 0.947 ± 0.11 | 0.887 ± 0.21 | 0.995 (active)
Cn1ncc(Cl)c1-c1cc(C(=O)N[C@H](CN)Cc2ccc(F)c(F)c2)oc1Cl | 1.13 ± 0.34 | 1.49 ± 0.11 | 1.48 ± 0.14 | 0.363 ± 0.014 | 0.597 ± 0.064 | 0.827 ± 0.079 | 0.661 (inactive)
